# Sampled rows, rich in hits. Any-hit rate of the full collection: about 21%.
# Shiga inhibitor – inhibitors of Shiga toxin in Vero cells. 9.2% of 290,000 active. inhibition, % at 38.7 µM. Vero cells, Shiga toxin protein synthesis inhibition reporter; in the data active = inhibition mostly above about 28%, no sharp cut-off; inactive = mostly below about 43%; note: 0% is about no effect
# Pf growth 96h – P. falciparum growth inhibition at 96 hour, primary screen for plastid delayed-death inhibitors; P. falciparum luciferase reporter growth, 96 h; Potency, µM (highest dose often 28.7 µM), for the others: at the highest dose activity change, negative = inhibition, most hits filed as inhibitors; 6.9% of 320,000 active; note: potency is the fitted concentration of half-maximal effect; % is set by controls: 0 for no effect and ±100 for the full control effect
#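 Cell-based qHTS: luciferase-tagged P. falciparum in erythrocytes (2% hematocrit, 0.05% parasitemia final) incubated with compounds for 96 hours, 37 C, 5% CO2; luciferase detection reagent then added and luminescence measured.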
# Sm TGR block – S. mansoni TGR enzyme inhibition; Q962Y6; purified TGR, DTNB reduction, TNB absorbance 405 nm; Potency, µM (highest dose often 114 µM), without a hit: at the highest dose activity change, negative = inhibition, actives largely listed as inhibitors; 3% of 360,000 active; AID 485364; note: potency is the fitted concentration of half-maximal effect; % is set by controls: 0 for no effect and ±100 for the full control effect; nearly all actives have a fitted effect of over 60% in size
#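 Kinetic colorimetric format: TGR-catalysed, NADPH-driven DTNB reduction monitored via TNB absorbance. Enzyme dispensed at 20 nM; compound exposure 15 min at room temperature before reaction start.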
# Pf growth 48h – inhibits P. falciparum growth in the first generation, 48 h; P. falciparum luciferase growth in erythrocytes, 48 h; Potency, µM (doses to about 28.7 µM), without a hit: at the highest dose activity change, negative = inhibition, hits mostly inhibitors; 5.9% of 310,000 active; AID 504832; note: potency is the fitted concentration of half-maximal effect; % is set by controls: 0 for no effect and ±100 for the full control effect
#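 First compound was added to culture medium, then infected red cells at 0.1% parasitemia and 2% hematocrit (final). After incubation at 37 C under 5% CO2, luciferase detection reagent was dispensed and light output recorded.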
# CHX counter – affects cycloheximide protein synthesis inhibition readout, counter-screen. cell reporter, cycloheximide protein synthesis inhibition counterscreen. 12% of 300,000 active. max response, %; in the data active = max response mostly above about 13%, no sharp cut-off; inactive = mostly below about 14%; note: read at 38.3 µM for the half of the compounds with a filed dose; 0% is about no effect
# NS1 function inh – blocks influenza NS1 protein function; 0.4% of 270,000 active; Potency, µM (titrated, usually from 46.1 µM), for the others: at the highest dose activity, positive = more growth; AID 2326; calls by dose curve; note: potency is the fitted concentration of half-maximal effect; actives are rising curves; nearly all actives have a fitted effect of over 50% in size
#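 Growth recovery, yeast-based: influenza A NS1 expressed in S. cerevisiae causes slow growth, and suppressors are detected by OD600. The parent strain without NS1 is used as positive control.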
# The depositor's hits bear a star; ? = inconclusive; . = no result shown. Unless noted, calls come from the whole dose curve; as a rule, active = well fitted curve in the direction sought with a large enough effect; inconclusive = small, poorly fitted or top-dose-only effect, or another doubt; inactive = no such curve, though single readings can be large; an effect the other way counts as inactive or inconclusive.
SMILES,Shiga inhibitor,Pf growth 96h,Sm TGR block,Pf growth 48h,CHX counter,NS1 function inh
CCOc1cc(C(=S)N2CCCC2)ccc1OCc1ccccc1,-8,?,3%,0%,5,-32%
Cc1ccccc1OCCSc1nnc(-c2ccc([N+](=O)[O-])cc2)o1,.,.,10%,.,.,.
COc1ccc(/C=N/NC(=S)Nc2ccccc2)cc1COc1ccc(Br)cc1,36,3.7µM*,3%,?,9,-25%
COc1ccc(/C=C2\CCc3c2nc2ccccc2c3C(=O)O)cc1OC,14,119%,-15%,49%,14,9%
CCOc1ccccc1OCCCC(=O)N1CCN(S(=O)(=O)c2ccc(Cl)cc2)CC1,.,?,-14%,13µM*,.,.
CC(C)c1ccccc1NC(=O)c1ccc2ncsc2c1,39*,68%,3%,57%,30*,0%
CC1CN(C(=O)CCC(=O)NCc2cccs2)c2cc(Cl)ccc2O1 (stereo not drawn),.,.,4%,.,.,.
O=C(O)C1C2C=CC(C2)C1C(=O)NCc1cccs1 (stereo not drawn),-4,4.1µM*,.,-1%,-5,0%
Cc1c(Cl)cccc1NC(=O)CCN1C(=O)c2ccccc2Sc2ncccc21,.,.,-3%,.,.,.
N#Cc1c(N)c2ccccn2c1C(=O)c1ccc(Br)cc1,33,-37%,1%,?,13,-4%
Cc1nnc(SCC(=O)NCc2ccccc2)[nH]c1=O,-19,.,-5%,-10%,-4,5%
CCn1cc(C(=O)NCc2ccco2)c2cc(OC)c(OC)cc2c1=O,-8,.,?,16%,21*,-13%
Cc1cc(C(=O)CN2C(=O)c3ccccc3C2=O)c(C)n1Cc1cccs1,12,6%,-23%,69%,26*,-4%
Cn1cncc1C#Cc1ccc2cc(C(C)(C)O)oc(=O)c2c1,.,0%,-5%,?,.,.
COc1ccc(-n2nnc3c(=O)n(Cc4cc(C)ccc4C)cnc32)cc1,25,5.2µM*,13%,-19%,3,13%
CC(/C=N/NC(=O)NC1CCCCC1)=C\c1ccccc1,46*,-5%,-1%,10µM*,28*,.
c1ccc2c(CC3NCCN3)cccc2c1,.,.,.,.,.,-9%
Cc1ccc(C(=O)CC(=O)c2ccc(C(C)(C)C)cc2)cc1,6,-17%,0%,-7%,8,1%
O=C(CCn1nc(-c2ccc(Cl)cc2)ccc1=O)NCCc1ccccc1,.,.,-7%,.,.,.
Nc1nonc1C(=O)NCCNS(=O)(=O)c1ccc(F)cc1,-12,2.9µM*,-13%,15%,-2,2%
Cc1ccc(-n2nc3c(N4CCC(C(=O)N(C)Cc5ccccc5)CC4)nnc(C)c3c2C)cc1,.,.,18%,.,.,.
Cc1cc2c(cc1C)NC(CC(=O)NCc1ccccc1)C(=O)N2 (stereo not drawn),61*,21%,-2%,?,26*,1%
Cc1c(Cl)c(C(=O)NNC(=S)NCc2ccco2)nn1C,11,44%,31%,25%,1,6%
CCc1ccc(CNCc2c(C(=O)O)n(Cc3ccc(C)cc3)c3cc(C)ccc23)cc1,.,.,-7%,.,.,.
Cc1ccc(S(=O)(=O)N2CCCc3cc(NC(=O)c4cccc(Cl)c4)ccc32)cc1,.,.,8%,.,.,.
SMILES,Shiga inhibitor,Pf growth 96h,Sm TGR block,Pf growth 48h,CHX counter,NS1 function inh
CN(C)c1cccc(C(=O)N(C)C2CCCN(Cc3ccccc3F)C2)c1 (stereo not drawn),7,4.1µM*,-23%,?,-2,1%
COc1ccc(C(CNC(=O)c2cccc(S(=O)(=O)Nc3ccccc3OC)c2)N2CCOCC2)cc1 (stereo not drawn),.,?,-8%,?,.,.
COc1ccc(C(=O)/C=C/Nc2ccc([N+](=O)[O-])cc2)cc1,114*,-4%,-10%,110%,85*,7%
CCCOc1ccc2c(=O)c(-c3cc(C(=O)OC)oc3C)c(C)oc2c1,-12,?,5%,?,-3,-36%
COc1ccc(/C(O)=C2/C(=O)C(=O)N(Cc3cccnc3)C2c2ccccn2)cc1 (stereo not drawn),61*,1%,11%,3%,24*,2%
Clc1ccccc1CN(Cc1ccccc1)C(c1cccs1)c1nnnn1C1CCCC1 (stereo not drawn),-1,?,1%,?,7,-13%
COc1ccc2[nH]c3c(NCCN4CCCCC4)ncnc3c2c1,4,20%,2%,2.1µM*,6,5%
CCCCNS(=O)(=O)c1ccc2nc(-c3cccnc3)cc(C(=O)NCCCN(CC)CC)c2c1,10,?,3%,12µM*,-3,.
COc1cc(-c2nc(-c3ccccc3)c(-c3ccc(Br)cc3)[nH]2)cc(OC)c1O,.,.,-30%,.,.,.
Cc1ccc(-c2nnc(SCC(=O)N3CCCC3)o2)cc1C,72*,214%,-1%,11%,36*,-62%
COc1ccc(C2OC3=C(Nc4cc(C)c(C)cc4N3)C2=O)cc1 (stereo not drawn),77*,89%,2%,71%,30*,-6%
O=S(=O)(Cc1cc(-c2ccccc2)no1)c1ccccc1,65*,72%,32%,55%,34*,-2%
COc1ccc(-c2nnc3c4ccccc4c(C)nn23)cc1,96,16%,2%,?,28*,-62%
COc1ccc(S(=O)(=O)NCc2ccc(C(=O)NCc3cccnc3)cc2)cc1,-14,?,9%,-5%,11,.
COc1cc2nccc(Oc3ccc(NC(=O)Nc4ccc(F)cc4F)c(F)c3)c2cc1OC,-7,.,.,.,-11,.
Cc1ccccc1-c1nnc(SCCC(=O)N2CCOCC2)o1,70*,?,-3%,95%,23*,.
Cc1cccc(CSc2nc3c(cc2C#N)CN(C)CC3)c1,8,7.4µM*,-31%,10µM*,9,-6%
CC(=O)Nc1ccc2nc(-c3ccc(Br)o3)[nH]c2c1,58*,-23%,25µM*,220%,55*,-8%
CN(C)CCCN1C(=O)C(=O)/C(=C(/O)c2ccccc2)C1c1ccccn1 (stereo not drawn),-9,-18%,-20%,2%,-5,-8%
Cc1cccc(NC(=O)C(NS(=O)(=O)c2cccc3nsnc23)c2ccccc2)c1C (stereo not drawn),.,.,8%,.,.,.
CCN(CCCNC(=O)c1cc2cc3ccc(OC)cc3nc2s1)c1ccccc1,.,?,-26%,?,.,.
N#Cc1ccc(NC(=O)COCc2cc(-c3ccc(F)cc3)on2)cc1,.,.,5%,.,.,.
Cc1cc2nc(CO)[nH]c2cc1C,21,80%,0%,19%,0,0%
Cc1ccc(C2/C(=C(/O)c3ccc(OC(C)C)cc3)C(=O)C(=O)N2CCN2CCOCC2)cc1 (stereo not drawn),-18,.,27%,0%,2,-8%
CC(C)CC1OC(=O)C2=CCCCC21 (stereo not drawn),-9,.,.,.,8,.
